Laboratory results taken from the OligoGym collection.

These sequences were tested against MED31 (assay: pooled miR-30 sensor sort-seq; sequence = guide strand). Settings: shRNA.
Further: reference of the scale not given here.

Sequence | sensor-assay potency score (higher = more potent)
AACATGTGTAAACACTGAGGGT | -0.84
TTGCACAAATTCCAACTCCAAC | -1.8
TTGCTGTTGCTGCTCTGCCAAG | -1.72
TTTGCTGTTGCTGCTCTGCCAA | -0.936
TCTAACATGTGTAAACACTGAG | 0.543
TTGGAGCAGCTCTAACATGTGT | -0.598

The sequences below were run against MEI1 in the same assay as above. Settings: shRNA.

Sequence | sensor-assay potency score (higher = more potent)
TAGCACTTTCTCCCAGTCCATC | -1.62
TTCTCTGAATCTCTACTGGAGG | -0.666
TAGACTAGCTGCAGGTCTGGGA | -0.257
TGGAACAGGACTACTAAGCTGG | 0.124
AAAGGTAACAGACAGAAGCTTG | -0.962
TCTTGCTCTGACACATTCCTGA | 0.143
TTTTCTGATTGCACTGACCATA | -0.486
TTGCTCTGACACATTCCTGAGC | -0.804
ATGGTGAGTATAGACTAGCTGC | -0.611
TTGCGCACTAACGACACGCCGG | -1.01
TTGTGAGCTGTGTCCACTGGGC | -0.159
